Consider 8 molecules from PMC5540273 (PLoS ONE, 2017).

In assay [1] the test system is JAK1(JH2domain-pseudokinase). The conditions noted are these: concentration: 1 μM, replicates: in singlicate; n = 1.
The subject of assay [2] is JAK2(JH1domain-catalytic). The conditions noted are these: concentration: 1 μM, replicates: in singlicate; n = 1.
The test system of assay [3] is JAK3(JH1domain-catalytic). The conditions noted are these: concentration: 1 μM, replicates: in singlicate; n = 1.
In assay [4] the test system is T1, JNK1.
T1 construct: gene MAPK8
The conditions noted are these: concentration: 1 μM, replicates: in singlicate; n = 1.

Assay [5] has as its system T2, JNK2.
T2 construct: gene MAPK9
The conditions noted are these: concentration: 1 μM, replicates: in singlicate; n = 1.

Assay [6] deals with T3, JNK3.
T3 construct: gene MAPK10
The conditions noted are these: concentration: 1 μM, replicates: in singlicate; n = 1.

For assay [7], the system named is KIT-autoinhibited. The conditions noted are these: concentration: 1 μM, replicates: in singlicate; n = 1.
For assay [8], the system named is KIT. The conditions noted are these: concentration: 1 μM, replicates: in singlicate; n = 1.
Assay [9] relates to LATS1. The conditions noted are these: concentration: 1 μM, replicates: in singlicate; n = 1.
In assay [10] the test system is LATS2. The conditions noted are these: concentration: 1 μM, replicates: in singlicate; n = 1.
In assay [11] the test system is LCK. The conditions noted are these: concentration: 1 μM, replicates: in singlicate; n = 1.
Assay [12] relates to LIMK1. The conditions noted are these: concentration: 1 μM, replicates: in singlicate; n = 1.
The test system of assay [13] is LIMK2. The conditions noted are these: concentration: 1 μM, replicates: in singlicate; n = 1.
Assay [14] relates to T4, LKB1.
T4 construct: gene STK11
The conditions noted are these: concentration: 1 μM, replicates: in singlicate; n = 1.

The subject of assay [15] is T5, LOK.
T5 construct: gene STK10
The conditions noted are these: concentration: 1 μM, replicates: in singlicate; n = 1.

In assay [16] the test system is LRRK2. The conditions noted are these: concentration: 1 μM, replicates: in singlicate; n = 1.
The subject of assay [17] is LTK. The conditions noted are these: n = 1.
In assay [18] the test system is LYN. The conditions noted are these: concentration: 1 μM, replicates: in singlicate; n = 1.
Assay [19] concerns T6, LZK.
T6 construct: gene MAP3K13
The conditions noted are these: concentration: 1 μM, replicates: in singlicate; n = 1.

In assay [20] the test system is MAK. The conditions noted are these: concentration: 1 μM, replicates: in singlicate; n = 1.
Where [21] appears, read: concentration: 1 μM, replicates: in singlicate.

Where two headings read alike, the source gives them in different places.
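Note: KINOMEscan kinase panel screen.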

As to `COc1cc(Nc2nccc(N3CCC(NC(=O)Nc4ccc5c(c4)OCO5)C3)n2)cc(OC)c1OC` (stereo not shown) [GSK1379766], the “%Inh” value in assay [1] was found to be 47%; in assay [2], 89%; in [3] it was 0%; in [4], 34%; in assay [5], 0%; in assay [6] it was 35%. In addition, the “%Inh” value was determined as 5% in assay [7]; 66% in assay [8]; 0% in assay [9]; 12% in [10]; 32% in [11]; 40% in assay [12]. Besides, the “%Inh” value in [13] is given as 13%; in [14] it was 0%; in [15], 0%; in assay [16] it was 0%; in assay [17] (setting [21]), 74%; in assay [18], 3%. The figures for the “%Inh” value in assay [19] and in [20] were 24% and 3%, respectively.

With `Cc1ccc(O)cc1Nc1ccnc2cc(-c3ccc(CN4CCCCC4)o3)ccc12` [GW557777], the “%Inh” value in assay [1] is recorded as 7%; in [2], 0%; in [3], 15%; in assay [4], 0%; in [5] it was 0%; in assay [6], 0%. The “%Inh” value is reported as 56% in assay [7]; 100% in [8]; 0% in [9]; 22% in assay [10]; 99.7% in assay [11]; 6% in assay [12]. Also, the “%Inh” value in [13] is 8%; in [14] it was 0%; in assay [15] it was 17%; in assay [16] it was 19%; in assay [17] (setting [21]), 0%; in assay [18], 95.3%. Further, the “%Inh” value in [19] and in [20] was 0% each time.

For the molecule `N#CC1(c2cccc(C(=O)Nc3cccc(Oc4ccc5nc(NC(=O)C6CC6)sc5n4)c3)c2)CC1`, the “%Inh” value is 15% in assay [1]; 0% in assay [2]; 0% in [3]; 0% in [4]; 0% in [5]; 0% in [6]. The “%Inh” value in [7] is on record as 76%; in assay [8], 99.9%; in [9] it was 0%; in assay [10], 0%; in [11], 99.3%; in assay [12], 6%. The “%Inh” value amounted to 0% in assay [13]; 0% in assay [14]; 95.9% in [15]; 0% in [16]; 0% in assay [17] (setting [21]); 91.4% in [18]. Further, the “%Inh” value in assay [19] turned out to be 0%; in assay [20], 3%.

Consider `Cl.Cl.NC(CNC(=O)c1cc(Br)c(-c2ccnc3[nH]ccc23)s1)c1ccccc1` (stereo not shown) [GSK1322949], for which the “%Inh” value in assay [1] turned out to be 0%; in assay [2], 94.3%; in [3], 96.8%; in assay [4] it was 44%; in [5] it was 37%; in [6] it was 28%. Also, the “%Inh” value was 0% in assay [7]; 38% in [8]; 54% in [9]; 93.7% in assay [10]; 3% in assay [11]; 0% in assay [12]. In addition, the “%Inh” value is 0% in assay [13]; 69% in assay [14]; 0% in assay [15]; 31% in [16]; 0% in [17] (setting [21]); 0% in [18]. Moreover, the “%Inh” value in assay [19] is recorded as 7%; in [20], 19%.

On to `Cc1nn2c(=O)cc(N3CCO[C@H](C)C3)nc2n1Cc1cccc(Cl)c1Cl` [GSK2373693], for which the “%Inh” value was found to be 0% in [1]; 22% in assay [2]; 0% in [3]; 16% in assay [4]; 9% in assay [5]; 7% in assay [6]. Besides, the “%Inh” value in [7] is 0%; in assay [8], 51%; in assay [9] it was 0%; in assay [10], 0%; in [11] it was 13%; in [12] it was 0%. The “%Inh” value in [13] turned out to be 0%; in assay [14], 0%; in [15], 0%; in [16] it was 18%; in [17] (setting [21]), 27%; in assay [18] it was 0%. The “%Inh” value is recorded as 0% in assay [19] and 15% in assay [20].

Regarding `Cn1cc(-c2cnc(N)c3c(-c4ccc5c(c4)CCN5C(=O)Cc4ccccc4)csc23)cn1` [GSK2593074], the “%Inh” value in assay [1] is 0%; in assay [2], 26%; in [3], 0%; in assay [4] it was 13%; in assay [5], 0%; in [6], 0%. The “%Inh” value is recorded as 32% in assay [7]; 100% in assay [8]; 1% in [9]; 23% in assay [10]; 93.8% in assay [11]; 49% in assay [12]. Further, the “%Inh” value in [13] is given as 55%; in assay [14], 0%; in assay [15], 98.9%; in assay [16], 3%; in [17] (1 µM), 0%; in assay [18] it was 65%. The “%Inh” value in [19] and in [20] was 0% in each case.

Regarding `Cc1ccc(C)c(NC(=O)Nc2ccc(C)c(-c3ccc(C(=O)Nc4ccncc4)cc3)c2)c1` [GSK1398473], the “%Inh” value was 0% in assay [1]; 0% in assay [2]; 0% in [3]; 15% in assay [4]; 14% in [5]; 6% in assay [6]. Besides, the “%Inh” value in assay [7] was 0%; in assay [8], 99.9%; in assay [9], 3%; in assay [10] it was 0%; in assay [11], 47%; in assay [12], 25%. The “%Inh” value in [13] turned out to be 2%; in [14], 0%; in assay [15], 0%; in [16] it was 0%; in assay [17] (setting [21]), 0%; in assay [18], 17%. Moreover, the “%Inh” value worked out at 0% in assay [19] and 65% in assay [20].

`Nc1ncnc2scc(-c3ccc(NC(=O)Cc4cc(F)ccc4F)cc3)c12.O=C(O)C(F)(F)F` [SB-731254-M]: the “%Inh” value came out at 49% in [1]; 27% in assay [2]; 0% in assay [3]; 35% in [4]; 19% in assay [5]; 18% in [6]. The “%Inh” value is recorded as 87% in [7]; 100% in assay [8]; 13% in assay [9]; 36% in assay [10]; 54% in [11]; 55% in [12]. The “%Inh” value is 96% in assay [13]; 29% in [14]; 81% in [15]; 0% in assay [16]; 71% in assay [17] (setting [21]); 16% in assay [18]. Further, the figures for the “%Inh” value in assay [19] and in assay [20] were 0% and 20%, respectively.
